Laboratory results from the supplement of paper PMC10849652.
Targets with a hit are over-represented here; the source holds about 7,900 in all. About 0.6% of all pairs of compound and target were hits. Values without a mark were called inactive.

Legend:
Assay in all cases: log2 fold change, soluble protein after heating vs DMSO (PISA); higher = thermal stabilisation; K562 cells, 10 uM, 30 min; active = over 0.2 and 3.5 SD of the protein, either way, in both replicates (recomputed)
saracatinib = compound: CN1CCN(CCOc2cc(OC3CCOCC3)c3c(Nc4c(Cl)ccc5c4OCO5)ncnc3c2)CC1 [saracatinib]
In short: (§1)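 Values are thermal stability changes relative to control samples and are taken from duplicates. They are stated as log2 fold changes. Before quantification by TMTpro 16plex LC-MS/MS with equalised channel sums, K562 cells at 2×10^6 cells/mL were treated with 10 μM compound for 30 min, heated in aliquots for 3 min across 48°C-58°C, pooled, extracted in PBS with 0.5% NP-40 at 4°C, and centrifuged at 21,000xg for 90 min to give the soluble supernatant.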

sotrastaurin = compound: CN1CCN(c2nc(C3=C(c4c[nH]c5ccccc45)C(=O)NC3=O)c3ccccc3n2)CC1 [sotrastaurin]
In short: as §1

alvocidib = compound: CN1CC[C@H](c2c(O)cc(O)c3c(=O)cc(-c4ccccc4Cl)oc23)[C@H](O)C1 [alvocidib]
In short: as §1

Tubastatin A = compound: CN1CCc2c(c3ccccc3n2Cc2ccc(C(=O)NO)cc2)C1 [Tubastatin A]
In short: as §1

[1] = compound: CNC(=O)C1=CC=CC=C1NC2=NC(=NC=C2Cl)NC3=C(C=C(C=C3)N4CCOCC4)OC
In short: as §1

defactinib = compound: CNC(=O)c1ccc(Nc2ncc(C(F)(F)F)c(NCc3nccnc3N(C)S(C)(=O)=O)n2)cc1 [defactinib]
In short: as §1

rucaparib = compound: CNCc1ccc(-c2[nH]c3cc(F)cc4c3c2CCNC4=O)cc1 [rucaparib]
In short: as §1

[2] = compound: CNc1nc(-c2ccc3c(N)n[nH]c3c2)cc(N2C[C@@H](C(=O)NC3CCCCC3)CC[C@H]2C)n1
In short: as §1

encorafenib = compound: COC(=O)N[C@@H](C)CNc1nccc(-c2cn(C(C)C)nc2-c2cc(Cl)cc(NS(C)(=O)=O)c2F)n1 [encorafenib]
In short: as §1

[3] = compound: COC(=O)[C@H](CCSC)NC(=O)C1=C(C=C(C=C1)NC[C@H](CS)N)C2=CC=CC=C2
In short: as §1

[4] = compound: COC1=CC=C(C=C1)CN2C=CC3=C2C=C(C=C3)C(=O)NO
In short: as §1

filanesib = compound: CON(C)C(=O)N1N=C(c2cc(F)ccc2F)S[C@@]1(CCCN)c1ccccc1 [filanesib]
In short: as §1

zotarolimus = compound: CO[C@H]1C[C@@H]2CC[C@@H](C)[C@@](O)(O2)C(=O)C(=O)N2CCCC[C@H]2C(=O)O[C@H]([C@H](C)C[C@@H]2CC[C@H](n3cnnn3)[C@H](OC)C2)CC(=O)[C@H](C)/C=C(\C)[C@@H](O)[C@@H](OC)C(=O)[C@H](C)C[C@H](C)/C=C/C=C/C=C/1C [zotarolimus]
In short: as §1

idasanutlin = compound: COc1cc(C(=O)O)ccc1NC(=O)[C@@H]1N[C@@H](CC(C)(C)C)[C@](C#N)(c2ccc(Cl)cc2F)[C@H]1c1cccc(Cl)c1F [idasanutlin]
In short: as §1

alisertib = compound: COc1cc(Nc2ncc3c(n2)-c2ccc(Cl)cc2C(c2c(F)cccc2OC)=NC3)ccc1C(=O)O [alisertib]
In short: as §1

[5] = compound: COc1cc2nc(-c3cc(F)ccc3O)nc(N[C@@H]3CNC[C@H]3C(C)(C)O)c2cc1OC
In short: as §1

gefitinib = compound: COc1cc2ncnc(Nc3ccc(F)c(Cl)c3)c2cc1OCCCN1CCOCC1 [gefitinib]
In short: as §1

[6] = compound: COc1cccc2cc(-c3nc([C@H]4CC[C@H](C(=O)O)CC4)n4ncnc(N)c34)[nH]c12
In short: as §1

lapatinib = compound: CS(=O)(=O)CCNCc1ccc(-c2ccc3ncnc(Nc4ccc(OCc5cccc(F)c5)c(Cl)c4)c3c2)o1 [lapatinib]
In short: as §1

pictilisib = compound: CS(=O)(=O)N1CCN(Cc2cc3nc(-c4cccc5[nH]ncc45)nc(N4CCOCC4)c3s2)CC1 [pictilisib]
In short: as §1

AIP (UniProt O00170)
Sequence of UniProt O00170 (O00170 whole entry, looked up): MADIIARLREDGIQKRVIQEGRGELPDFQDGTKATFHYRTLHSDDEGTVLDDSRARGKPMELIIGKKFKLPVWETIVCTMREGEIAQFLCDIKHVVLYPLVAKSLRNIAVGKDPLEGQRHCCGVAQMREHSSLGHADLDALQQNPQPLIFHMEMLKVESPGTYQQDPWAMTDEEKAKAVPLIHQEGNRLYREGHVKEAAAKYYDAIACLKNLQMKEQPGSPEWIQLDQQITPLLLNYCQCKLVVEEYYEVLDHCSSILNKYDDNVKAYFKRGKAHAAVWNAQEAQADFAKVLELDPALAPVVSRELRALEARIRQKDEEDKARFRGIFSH
log2 fold change (saracatinib): 0.009 | log2 fold change (sotrastaurin): -0.038 | log2 fold change (alvocidib): -0.079 | log2 fold change (Tubastatin A): 0.034 | log2 fold change [1]: 0.028 | log2 fold change (defactinib): -0.068 | log2 fold change (rucaparib): -0.015 | log2 fold change [2]: -0.046 | log2 fold change (encorafenib): 0.065 | log2 fold change [3]: -0.025 | log2 fold change [4]: 0.06 | log2 fold change (filanesib): -0.041 | log2 fold change (zotarolimus): 0.021 | log2 fold change (idasanutlin): -0.019 | log2 fold change (alisertib): -0.046 | log2 fold change [5]: 0.054 | log2 fold change (gefitinib): -0.002 | log2 fold change [6]: -0.019 | log2 fold change (lapatinib): -0.019 | log2 fold change (pictilisib): 0.015

AP2S1 (UniProt P53680)
Sequence of UniProt P53680 (P53680 whole entry, looked up): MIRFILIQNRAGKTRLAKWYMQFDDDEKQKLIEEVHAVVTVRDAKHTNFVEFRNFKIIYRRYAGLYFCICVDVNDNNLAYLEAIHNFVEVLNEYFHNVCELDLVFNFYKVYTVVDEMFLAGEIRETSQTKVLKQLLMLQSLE
log2 fold change (saracatinib): 0.012 | log2 fold change (sotrastaurin): 0.009 | log2 fold change (alvocidib): -0.009 | log2 fold change (Tubastatin A): 0.009 | log2 fold change [1]: 0.077 | log2 fold change (defactinib): 0.038 | log2 fold change (rucaparib): 0.019 | log2 fold change [2]: -0.012 | log2 fold change (encorafenib): 0.077 | log2 fold change [3]: 0.025 | log2 fold change [4]: -0.031 | log2 fold change (filanesib): 0.037 | log2 fold change (zotarolimus): 0.013 | log2 fold change (idasanutlin): -0.033 | log2 fold change (alisertib): -0.159 | log2 fold change [5]: 0.023 | log2 fold change (gefitinib): 0.017 | log2 fold change [6]: -0.061 | log2 fold change (lapatinib): -0.022 | log2 fold change (pictilisib): -0.023

AGO1 (UniProt Q9UL18)
log2 fold change (saracatinib): -0.066 | log2 fold change (sotrastaurin): -0.307 | log2 fold change (alvocidib): 0.141 | log2 fold change (Tubastatin A): -0.164 | log2 fold change [1]: -0.039 | log2 fold change (defactinib): -0.03 | log2 fold change (rucaparib): 0.16 | log2 fold change [2]: -0.085 | log2 fold change (encorafenib): 0.086 | log2 fold change [3]: -0.036 | log2 fold change [4]: -0.107 | log2 fold change (filanesib): -0.015 | log2 fold change (zotarolimus): -0.069 | log2 fold change (idasanutlin): 0.009 | log2 fold change (alisertib): 0.05 | log2 fold change [5]: -0.031 | log2 fold change (gefitinib): -0.119 | log2 fold change [6]: -0.029 | log2 fold change (lapatinib): 0.061 | log2 fold change (pictilisib): -0.002

ARFRP1 (UniProt Q13795)
Sequence of UniProt Q13795 (Q13795 whole entry, looked up): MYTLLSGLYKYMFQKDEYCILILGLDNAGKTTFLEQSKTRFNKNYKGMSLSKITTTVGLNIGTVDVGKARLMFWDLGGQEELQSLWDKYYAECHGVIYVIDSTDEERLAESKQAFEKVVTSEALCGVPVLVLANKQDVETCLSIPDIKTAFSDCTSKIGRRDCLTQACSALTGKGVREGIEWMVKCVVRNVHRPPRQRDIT
log2 fold change (saracatinib): 0.108 | log2 fold change (sotrastaurin): -0.035 | log2 fold change (alvocidib): -0.008 | log2 fold change (Tubastatin A): -0.059 | log2 fold change [1]: 0.037 | log2 fold change (defactinib): 0.01 | log2 fold change (rucaparib): 0.033 | log2 fold change [2]: 0.031 | log2 fold change (encorafenib): -0.027 | log2 fold change [3]: -0.137 | log2 fold change [4]: 0.127 | log2 fold change (filanesib): -0.261 (active) | log2 fold change (zotarolimus): 0.02 | log2 fold change (idasanutlin): -0.168 | log2 fold change (alisertib): 0.111 | log2 fold change [5]: 0.039 | log2 fold change (gefitinib): -0.016 | log2 fold change [6]: -0.024 | log2 fold change (lapatinib): 0.071 | log2 fold change (pictilisib): 0.168

ATP12A isoform 2 (UniProt P54707)
Sequence of UniProt P54707 (P54707 whole entry, looked up): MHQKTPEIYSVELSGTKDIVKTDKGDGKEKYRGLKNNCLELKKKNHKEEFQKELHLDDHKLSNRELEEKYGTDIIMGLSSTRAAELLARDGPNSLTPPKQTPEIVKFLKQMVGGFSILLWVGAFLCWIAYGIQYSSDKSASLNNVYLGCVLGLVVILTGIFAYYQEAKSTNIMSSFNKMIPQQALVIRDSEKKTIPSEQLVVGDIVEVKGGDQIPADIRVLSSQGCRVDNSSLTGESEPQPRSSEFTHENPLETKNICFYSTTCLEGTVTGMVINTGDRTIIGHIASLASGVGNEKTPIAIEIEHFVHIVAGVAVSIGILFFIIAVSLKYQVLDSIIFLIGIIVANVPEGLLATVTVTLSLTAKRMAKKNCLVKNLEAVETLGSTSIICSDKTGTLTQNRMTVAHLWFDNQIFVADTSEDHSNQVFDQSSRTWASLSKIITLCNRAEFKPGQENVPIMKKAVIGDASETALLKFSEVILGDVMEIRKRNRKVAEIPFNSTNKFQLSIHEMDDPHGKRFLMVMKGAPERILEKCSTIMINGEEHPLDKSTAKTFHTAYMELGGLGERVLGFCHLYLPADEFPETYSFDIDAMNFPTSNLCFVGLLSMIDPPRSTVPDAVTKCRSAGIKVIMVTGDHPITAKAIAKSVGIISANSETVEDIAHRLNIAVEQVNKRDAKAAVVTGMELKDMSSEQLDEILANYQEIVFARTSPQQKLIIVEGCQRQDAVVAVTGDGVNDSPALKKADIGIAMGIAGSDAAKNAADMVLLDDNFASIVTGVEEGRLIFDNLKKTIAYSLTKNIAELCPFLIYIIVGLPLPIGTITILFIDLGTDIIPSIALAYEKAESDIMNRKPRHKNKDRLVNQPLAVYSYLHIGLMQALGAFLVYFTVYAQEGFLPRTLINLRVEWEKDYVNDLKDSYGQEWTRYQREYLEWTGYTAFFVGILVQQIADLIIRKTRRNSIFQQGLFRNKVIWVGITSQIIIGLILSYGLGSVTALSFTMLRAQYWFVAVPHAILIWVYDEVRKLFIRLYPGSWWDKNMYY
log2 fold change (saracatinib): 0.011 | log2 fold change (sotrastaurin): 0.031 | log2 fold change (alvocidib): -0.026 | log2 fold change (Tubastatin A): -0.019 | log2 fold change [1]: 0.002 | log2 fold change (defactinib): -0.072 | log2 fold change (rucaparib): -0.027 | log2 fold change [2]: 0.023 | log2 fold change (encorafenib): -0.015 | log2 fold change [3]: -0.005 | log2 fold change [4]: -0.034 | log2 fold change (filanesib): -0.015 | log2 fold change (zotarolimus): -0.015 | log2 fold change (idasanutlin): 0.016 | log2 fold change (alisertib): -0.008 | log2 fold change [5]: 0.071 | log2 fold change (gefitinib): 0.032 | log2 fold change [6]: 0.043 | log2 fold change (lapatinib): -0.074 | log2 fold change (pictilisib): 0.1

AGPAT3 isoform 3 (UniProt Q9NRZ7)
Sequence of UniProt Q9NRZ7 (Q9NRZ7 whole entry, looked up): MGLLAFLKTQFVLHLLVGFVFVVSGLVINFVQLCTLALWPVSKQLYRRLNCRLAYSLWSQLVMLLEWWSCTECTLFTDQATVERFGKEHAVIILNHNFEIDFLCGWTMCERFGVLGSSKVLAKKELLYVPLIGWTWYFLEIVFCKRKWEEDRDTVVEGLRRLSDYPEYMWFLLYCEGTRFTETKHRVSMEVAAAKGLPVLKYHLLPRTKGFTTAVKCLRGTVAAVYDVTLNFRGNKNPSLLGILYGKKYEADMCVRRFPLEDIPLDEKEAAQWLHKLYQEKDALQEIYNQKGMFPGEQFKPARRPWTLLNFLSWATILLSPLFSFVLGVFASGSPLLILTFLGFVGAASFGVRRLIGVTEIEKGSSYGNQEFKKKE
log2 fold change (saracatinib): 0.01 | log2 fold change (sotrastaurin): -0.084 | log2 fold change (alvocidib): -0.061 | log2 fold change (Tubastatin A): 0.019 | log2 fold change [1]: 0.012 | log2 fold change (defactinib): -0.037 | log2 fold change (rucaparib): -0.036 | log2 fold change [2]: -0.045 | log2 fold change (encorafenib): -0.001 | log2 fold change [3]: 0.008 | log2 fold change [4]: -0.083 | log2 fold change (filanesib): -0.106 | log2 fold change (zotarolimus): 0.048 | log2 fold change (idasanutlin): -0.149 | log2 fold change (alisertib): 0.012 | log2 fold change [5]: 0.083 | log2 fold change (gefitinib): 0.012 | log2 fold change [6]: 0.005 | log2 fold change (lapatinib): 0.004 | log2 fold change (pictilisib): -0.013

ATG4B isoform 2 (UniProt Q9Y4P1)
Sequence of UniProt Q9Y4P1 (Q9Y4P1 whole entry, looked up): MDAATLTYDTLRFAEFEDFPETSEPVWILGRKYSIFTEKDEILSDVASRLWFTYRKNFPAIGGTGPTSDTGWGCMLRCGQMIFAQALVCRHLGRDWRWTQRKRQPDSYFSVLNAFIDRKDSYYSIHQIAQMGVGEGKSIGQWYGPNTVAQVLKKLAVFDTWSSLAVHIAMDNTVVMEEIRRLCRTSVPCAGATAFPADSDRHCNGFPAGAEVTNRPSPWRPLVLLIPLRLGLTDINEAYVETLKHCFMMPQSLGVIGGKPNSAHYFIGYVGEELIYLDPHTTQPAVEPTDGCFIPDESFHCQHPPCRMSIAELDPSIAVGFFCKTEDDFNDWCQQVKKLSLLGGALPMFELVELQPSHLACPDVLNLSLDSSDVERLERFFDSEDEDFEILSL
log2 fold change (saracatinib): -0.186 | log2 fold change (sotrastaurin): -0.297 | log2 fold change (alvocidib): -0.19 | log2 fold change (Tubastatin A): 0.02 | log2 fold change [1]: 0.027 | log2 fold change (defactinib): -0.263 | log2 fold change (rucaparib): -0.02 | log2 fold change [2]: 0.004 | log2 fold change (encorafenib): -0.003 | log2 fold change [3]: -0.04 | log2 fold change [4]: -0.003 | log2 fold change (filanesib): -0.142 | log2 fold change (zotarolimus): 0.048 | log2 fold change (idasanutlin): -0.045 | log2 fold change (alisertib): -0.009 | log2 fold change [5]: -0.058 | log2 fold change (gefitinib): 0.005 | log2 fold change [6]: -0.082 | log2 fold change (lapatinib): -0.157 | log2 fold change (pictilisib): -0.311

ATAD1 (UniProt Q8NBU5)
Sequence of UniProt Q8NBU5 (Q8NBU5 whole entry, looked up): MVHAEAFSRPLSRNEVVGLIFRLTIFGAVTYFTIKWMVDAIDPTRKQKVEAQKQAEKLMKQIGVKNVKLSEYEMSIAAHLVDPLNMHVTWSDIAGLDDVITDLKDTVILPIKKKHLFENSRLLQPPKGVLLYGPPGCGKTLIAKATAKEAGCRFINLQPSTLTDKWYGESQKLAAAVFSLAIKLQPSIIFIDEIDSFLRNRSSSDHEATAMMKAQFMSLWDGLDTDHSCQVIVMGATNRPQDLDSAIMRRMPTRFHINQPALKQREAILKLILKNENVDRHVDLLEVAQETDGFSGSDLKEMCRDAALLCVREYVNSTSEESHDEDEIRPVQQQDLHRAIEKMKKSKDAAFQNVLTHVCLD
log2 fold change (saracatinib): -0.044 | log2 fold change (sotrastaurin): 0.029 | log2 fold change (alvocidib): -0.007 | log2 fold change (Tubastatin A): 0.008 | log2 fold change [1]: -0.032 | log2 fold change (defactinib): -0.029 | log2 fold change (rucaparib): 0.018 | log2 fold change [2]: 0.136 | log2 fold change (encorafenib): 0.017 | log2 fold change [3]: -0.042 | log2 fold change [4]: 0.009 | log2 fold change (filanesib): -0.045 | log2 fold change (zotarolimus): 0.087 | log2 fold change (idasanutlin): -0.046 | log2 fold change (alisertib): -0.037 | log2 fold change [5]: -0.014 | log2 fold change (gefitinib): 0.003 | log2 fold change [6]: -0.029 | log2 fold change (lapatinib): 0.007 | log2 fold change (pictilisib): 0.012
